# Test results reported in PubChem BioAssay AID488969 (Vanderbilt High Throughput Screening Facility, 2010).
# Over roughly 110,000 compounds, “z-score” has its median near -0.1; the highest 2% begin near 2. What follows is part of a selection rich in the highest values, with near analogues and random picks from the rest. Calls of active or inactive are those of the source.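 Rule for the calls: active = z-score in the third read window above 3 or below -3; inactive = the rest.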
# Biological target: Metabotropic glutamate receptor 8 (Rattus norvegicus) (UniProt P70579)
# Experiment: mGluR8 Gi/Go-coupled signaling modulation – cell-based, rat, thallium flux, HTS, primary screen (AID 488969)
# Settings: HEK293 rat mGluR8, GIRK (G protein-gated inwardly rectifying potassium channel) thallium flux, FluoZin2; at 10 µM; stronger effect = higher value; submaximal glutamate (EC20) added with thallium
# Chain of Metabotropic glutamate receptor 8 (Rattus norvegicus) (P70579 whole entry, looked up): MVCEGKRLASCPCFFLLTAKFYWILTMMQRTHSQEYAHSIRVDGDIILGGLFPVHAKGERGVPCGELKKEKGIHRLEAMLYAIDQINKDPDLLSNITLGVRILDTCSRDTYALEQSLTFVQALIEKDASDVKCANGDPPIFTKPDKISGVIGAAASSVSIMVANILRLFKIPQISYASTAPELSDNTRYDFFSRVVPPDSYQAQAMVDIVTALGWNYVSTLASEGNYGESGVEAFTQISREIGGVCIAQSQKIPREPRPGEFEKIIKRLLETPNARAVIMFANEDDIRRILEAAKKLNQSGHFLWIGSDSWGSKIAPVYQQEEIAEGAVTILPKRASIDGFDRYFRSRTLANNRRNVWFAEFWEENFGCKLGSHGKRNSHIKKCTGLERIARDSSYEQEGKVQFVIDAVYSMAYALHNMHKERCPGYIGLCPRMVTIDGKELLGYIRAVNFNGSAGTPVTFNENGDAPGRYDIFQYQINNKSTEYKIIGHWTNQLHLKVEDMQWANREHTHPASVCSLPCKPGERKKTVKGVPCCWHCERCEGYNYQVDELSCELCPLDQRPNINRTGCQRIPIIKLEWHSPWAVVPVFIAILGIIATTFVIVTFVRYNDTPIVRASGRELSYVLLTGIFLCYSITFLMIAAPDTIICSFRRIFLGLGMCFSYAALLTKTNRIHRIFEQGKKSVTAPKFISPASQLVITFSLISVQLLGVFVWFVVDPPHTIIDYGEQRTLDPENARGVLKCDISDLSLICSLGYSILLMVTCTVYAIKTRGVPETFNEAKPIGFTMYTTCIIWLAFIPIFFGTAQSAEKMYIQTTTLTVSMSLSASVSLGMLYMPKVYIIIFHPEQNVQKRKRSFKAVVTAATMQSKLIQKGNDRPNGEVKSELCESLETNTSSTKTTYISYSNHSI
row,SMILES,z-score
1,CCCCc1nc(N2CCOCC2)c(C#N)c2c1COC(C)(C)C2,-0.434
2,CCCC(=O)Nc1nc2ccc(S(N)(=O)=O)cc2s1,-0.295
3,Cn1c(SCc2cccc3ccccc23)nnc1-c1ccco1,2.15
4,S=C(Nc1ccc(Oc2ccccc2)cc1)NC1CCCC1,7.92 (active)
5,CCCCNC(=O)CSc1nc2ccc(N3CCOCC3)cc2c(=O)n1CCc1ccccc1,1.19
6,COC(=O)c1sc(N)nc1C(C)(C)C,-0.167
7,O=C(CSc1ccc(-c2ccc(F)cc2)nn1)NCc1ccco1,-0.746
8,O=C(C(=O)N1CCCc2ccccc21)c1c[nH]c2ccccc12,0.104
9,COc1ccc(NC(=O)Nc2ncn(Cc3cccc(C(F)(F)F)c3)n2)cc1OC,0.0572
10,CC(C)CCNC(=S)Nc1ccc([N+](=O)[O-])cc1,1.2
11,COC(=O)c1ccc(CSc2n[nH]c(C)n2)o1,-0.0591
12,Cc1ccc(C)c(-c2cc(C(=O)NCc3cccs3)c3ccccc3n2)c1,-0.0338
13,COc1ccc(-c2cc(CNC(=O)CCl)on2)cc1,-0.113
14,OCc1ccc(O)c2ncccc12,0.138
15,CCCCCOC(=O)Cn1c(N2CCOCC2)nc2c1c(=O)[nH]c(=O)n2C,-0.228
16,Cc1ccc(CNC(=O)C(=O)NCCCn2ccnc2)cc1,-0.281
17,COC(=O)c1c(NC(=S)NC(=O)c2ccco2)sc2c1CCCC2,3.53 (active)
18,COc1ccc(OC)c(C2c3c(oc4ccccc4c3=O)C(=O)N2CCCN(C)C)c1 (stereo not given),-0.648
19,Cc1ccc2nc(NC(=S)NC(=O)c3cccs3)sc2c1,4.64 (active)
20,O=C(Nc1nccs1)c1ccc2nccnc2c1,0.133
21,COc1ccc(OC)c(NC(=O)CSc2nc(C)cs2)c1,0.389
22,C=C(C)C(C)(C#CCN1CCCC1)OC(C)=O (stereo not given),-0.061

row,SMILES,z-score
1,COC(=O)c1sc(NC(=O)/C=C/c2ccc(C)o2)nc1C,-0.15
2,CCOC(=O)N1CCN(CC(=O)N2c3ccccc3CC2C)CC1 (stereo not given),-0.746
3,O=C(NNS(=O)(=O)c1ccccc1F)c1cccc(S(=O)(=O)N2CCOCC2)c1,10.4 (active)
4,CCOc1ccc(N2C(=O)c3ccccc3C2=O)cc1,-1.29
5,CC(=O)c1cn(CC(=O)NCc2ccc3c(c2)OCO3)c2ccccc12,-0.0873
6,CCn1ncc(Cl)c1C(=O)Nc1cc(Cl)ccc1Cl,0.0474
7,Cc1nc(NC(=S)NC(=O)c2ccccc2)sc1C(=O)N(C)C,-0.185
8,Cc1csc(N(C(=O)c2cccc(S(=O)(=O)N(C)C)c2)c2ccccc2)n1,2.2
9,Cc1cc(CC(C)C)n(-c2nc3ccccc3c(=O)n2OCc2ccccc2)n1,0.802
10,O=C(Cn1nnc(-c2ccccc2)n1)OCc1csc(-c2ccccc2)n1,-0.49
11,O=C(O)C1CCN(C(=O)c2ccccc2Cl)CC1,-0.551
12,Cc1ccc(-n2c(Cc3cccn3C)nnc2SCC(=O)N2CCN(c3ccccc3)CC2)cc1,-0.835
13,CC1(C)CC(=O)C/C(=N\NC(=O)Cc2ccccc2)C1,-0.224
14,S=c1[nH]nc(COc2ccccc2)n1/N=C/c1cccs1,0.649
15,CCOc1ccc(C(=O)Nc2nc(C)cc(C)n2)cc1[N+](=O)[O-],-0.36
16,c1ccc2sc(Nc3nc4cc5c(cc4s3)OCO5)nc2c1,0.501
17,O=[N+]([O-])c1ccc(O)c(/C=N/n2cnc3ccccc32)c1,-0.812
18,O=C(CSc1nnnn1-c1cccnc1)Nc1ccc(OCc2ccccc2)cc1,-0.183
19,Cc1ccc(N=Nc2c(O)n(CN3CCOCC3)c3ccccc23)cc1,-0.152
20,COc1ccc(C(=O)/C=C/c2cn(CN3CCN(C)CC3)c3ccccc23)cc1,-0.629
21,O=C(CSCc1ccccc1)N=Nc1c(O)[nH]c2ccccc12,6.08 (active)
22,Cn1cnnc1SCC(=O)Nc1sc2c(c1C#N)CCCCC2,0.0796

row,SMILES,z-score
1,CCc1cccc(CC)c1NC(=O)COC(=O)c1cccc(-c2ccc(OC(C)=O)cc2)c1,-1.91
2,O=C(COC(=O)COc1ccccc1Cc1ccccc1)Nc1cccnc1Cl,-0.941
3,CC(C)(C)c1ccc(C(=O)NNC(=O)C(=O)N2CCCCC2)cc1,0.478
4,COc1ccc2c(c1)NC(=O)CC(c1ccccc1)=N2,-0.0551
5,CCOC(=O)c1ccccc1NC(=O)c1cccc(F)c1,0.0409
6,CC(=O)Nc1ccc(C(=O)N2CCCC2)cc1,-0.0468
7,O=C(COC(=O)c1cnccn1)c1ccc2ccccc2c1,0.118
8,Cc1c(NC(=O)CC(=O)Nc2c(C)n(C)n(-c3ccccc3)c2=O)c(=O)n(-c2ccccc2)n1C,-0.0936
9,CC1=CC(c2ccccc2)NC(=S)N1 (stereo not given),-0.113
10,N#Cc1ccc(-c2ccc(OCC(O)Cn3nnc4ccccc43)cc2)cc1 (stereo not given),-0.106
11,COc1ccc(CNC(=O)CN(C(=O)c2ccc(CN3CCOCC3)o2)C2CCCC2)cc1,-0.1
12,Cc1cccc(-n2ncc3c(NCCc4ccc(S(N)(=O)=O)cc4)ncnc32)c1,8.89 (active)
13,C=C(C)CNC(=S)N/N=C(\C)c1ccc(-n2ccnc2)cc1,-0.342
14,O=C(NCCc1ccccc1)c1cccnc1,-0.0437
15,C=CCn1c(SCC(=O)Nc2ccc3c(c2)OCO3)nc2ccccc2c1=O,0.212
16,CCOC(=O)C1CCC(CNCc2ccc(Cl)cc2)CC1 (stereo not given),-1.85
17,Cc1ccc(OCC(=O)NC(=S)Nc2cccc(NC(=O)c3ccc(Cl)cc3Cl)c2)cc1,0.148
18,COC(=O)c1cccc(NC(=O)CSc2nnc(COc3ccccc3)n2C)c1,-0.736
19,CCCC(=O)Nc1ccccc1-c1nnn(CC(=O)Nc2ccc(OCC)cc2)n1,-0.817
20,O=C1N=C(c2ccccc2)S/C1=C\c1cccs1,2.92
21,O=C(NNC(=O)c1cccs1)c1ccc(Br)o1,-0.207
22,Cc1ccc2oc(-c3cccc(NC(=O)c4cc(-n5cnnc5)ccc4Cl)c3)nc2c1,-0.0315

row,SMILES,z-score
1,O=C1N/C(=C/c2ccc(N3CCCC3)cc2)C(=O)N1c1ccccc1,-0.886
2,COc1ccccc1-n1c(SCC(=O)N2CCc3ccccc32)nc2c(c1=O)SCC2,-0.558
3,CCCCOC(=O)c1ccc(NC(=O)c2cnccn2)cc1,0.00424
4,CC1(C)CC(=O)c2c(noc2-c2ccccc2)C1,3.63 (active)
5,COc1cc(NC(=O)COc2cccc(OC)c2)cc(OC)c1,0.638
6,CCn1c(SCC(=O)NCCc2ccc(Cl)cc2)nnc1-c1cccs1,-0.84
7,CC(C)CCNC1=CC(=O)CC(c2ccccc2)C1 (stereo not given),2.1
8,COc1ccc(N2CCN(C(=O)c3cccc(N4C(=O)C5CC=CC(C)C5C4=O)c3)CC2)cc1 (stereo not given),-0.43
9,COc1nc(N/N=C/c2cc3c(cc2Br)OCO3)nc(N2CCOCC2)n1,-0.297
10,CCn1c(-c2cc(-c3cccc(OC)c3)nc3ccccc23)n[nH]c1=S,1.92
11,CCS(=O)(=O)N1CCN(C(=O)COc2ccc(-c3ccccc3)cc2)CC1,-0.0325
12,O=C(O)COCCN1CCN(C(c2ccccc2)c2ccc(Cl)cc2)CC1 (stereo not given),0.16
13,O=C(CCCOc1ccccc1)Nc1nccs1,-1.29
14,CCOC(=O)c1c(C)nc2sc3c(=O)n(-c4ccc(C(C)=O)cc4)cnc3c2c1-c1ccc(Cl)cc1,-0.533
15,Cc1cccc(C(=O)NC(=S)NNC(=O)c2ccccc2Cl)c1,5.34 (active)
16,Cc1ccc(C2CC2C(=O)NNC(=S)Nc2cccc(Cl)c2)cc1 (stereo not given),5.51 (active)
17,CCn1cc(Br)c(C(=O)Nc2cccc(Cl)c2)n1,-0.412
18,COc1cccc(C2OC(=O)c3ccccc3N2C(C)=O)c1OC(C)=O (stereo not given),0.116
19,C=CCn1c(-c2csc3c2CCC(C)C3)n[nH]c1=S (stereo not given),0.494
20,S=c1nc(-c2ccc(Br)cc2)oc2c1CCCC2,4.2 (active)
21,S=c1[nH]nc(-c2ccccc2)n1/N=C/c1cccs1,0.587
22,COc1ccc(/C=N/NC(=O)c2nc(-c3ccccc3)cc(-c3ccccc3)n2)cc1,8.06 (active)

row,SMILES,z-score
1,O=C(Nc1ccccc1)Nc1ccc2snnc2c1,-0.373
2,CSc1nc(N2CCOCC2)c2c(c1C#N)CC(C)(C)OC2,2.16
3,Cc1ccc(N(C(=O)c2csnn2)C(C(=O)NC(C)(C)C)c2ccncc2)cc1 (stereo not given),-0.134
4,Cc1cccc2sc(NC(=O)CN3C(=O)c4ccccc4C3=O)nc12,-0.16
5,S=C(NCc1ccncc1)Nc1cccc(Cl)c1,-0.135
6,NS(=O)(=O)c1ccc(NC(=O)COC(=O)CCC2CCCCC2)cc1,-0.157
7,c1ccc2c(c1)c1ccccc1n2CN1CCOCC1,-0.144
8,Cc1oncc1C(=S)Nc1ccccc1,12.4 (active)
9,CCOc1ccc(-n2c(SCc3nc(-c4ccc(C)cc4)no3)nnc2-c2ccncc2)cc1,-0.127
10,O=c1c2c3c(sc2nc2n1CCCCC2)CCCCC3,8.38 (active)
11,CN1CCN(C(=O)c2ccc(CS(=O)(=O)c3c(Cl)cccc3Cl)o2)CC1,0.504
12,CCOc1ccc(-c2cc(C)n3nc(C(N)=O)cc3n2)cc1,5.02 (active)
13,O=C(Nc1ccc2c(c1)OCO2)C1CCN(Cc2cnn(-c3ccccc3)c2-n2cccc2)CC1,-0.13
14,CC(C)OCCCNC(=O)c1ccc(Br)cc1,0.954
15,COc1cc(CNC2CCCC2)cc(Cl)c1OCc1ccccc1F,2.5
16,CC(C)N(CCNC(=O)C1CCN(S(=O)(=O)N2CCOCC2)CC1)Cc1ccccc1,0.267
17,COc1ccc2c(c1)c(N=O)c(O)n2C,-0.55
18,Oc1ccc(Cl)cc1CNc1ccc(Br)cn1,0.33
19,COc1ccc(C)cc1NS(=O)(=O)c1ccc(Br)s1,0.369
20,Cc1ccc(NC(=O)COC(=O)C2CC2C)c(S(=O)(=O)N2CCCCC2)c1 (stereo not given),2.07
21,COc1cccc(Nc2cc(C)nc3ccccc23)c1,2.53
22,Cc1ccccc1NC(=S)c1nc2ccccc2[nH]1,10.9 (active)
